These results are taken from PubChem BioAssay (NCI).

Test systems include HCT-15 colon; HT29 colon; SNB-75 CNS; SNB-19 CNS; U251 CNS; PC-3 prostate; SK-MEL-5 melanoma; UACC-62 melanoma; SK-MEL-28 melanoma; SK-MEL-2 melanoma; EKVX NSCLC; SN12C renal; UO-31 renal; TK-10 renal; ACHN renal; CAKI-1 renal; A498 renal; CCRF-CEM leukemia; MOLT-4 leukemia.
Common to all, as to test: NCI-60 one-dose screen, 48 h (100 = growth as untreated, 0 = no growth, -100 = all killed)
Settings in all cases: 10 µM unless noted

The panel holds about 83,000 compounds, 20% with a hit somewhere; the sample as a whole holds those more often.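 Each cell line was grown in a 96-well plate and treated with one concentration of compound for 48 hours. Values below 10 were considered active.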 Values without a mark were called inactive. Activity calls are given as the source filed them.

Turning to `O=C(/C=C/c1cccc(Oc2ccccc2)c1)c1ccc(Nc2nc(Nc3ccc(F)cc3)nc(Nc3ccc(Cl)cc3)n2)cc1`, the growth in the assay with HCT-15 colon was 109%; in the assay with HT29 colon it was 101%; in the assay with SNB-75 CNS, 92.5%; with SNB-19 CNS it was 108%; with U251 CNS, 101%; in the assay on PC-3 prostate, 94%. Besides, the growth in the assay with SK-MEL-5 melanoma is 96.4%; in the assay with UACC-62 melanoma, 105%; in the assay on SK-MEL-28 melanoma, 112%; in the assay on SK-MEL-2 melanoma, 69.1%; with EKVX NSCLC, 106%; in the assay on SN12C renal, 123%. For the same molecule, the growth with UO-31 renal was 91.8%; with TK-10 renal, 130%; with ACHN renal, 98.6%; with CAKI-1 renal, 104%; in the assay on A498 renal, 113%; in the assay with CCRF-CEM leukemia, 116%. In the assay on MOLT-4 leukemia, the growth was -35.6% (active).

On to `COc1cc(/C=C/c2cn[nH]c2-c2ccc(C)cc2)cc(OC)c1OC`, for which the growth with HCT-15 colon was 23%; with HT29 colon, 6.79% (active); in the assay with SNB-75 CNS it was 29.5%; in the assay with SNB-19 CNS, 48.2%; with U251 CNS it was 22.6%; in the assay on PC-3 prostate, 28.2%. The growth in the assay with SK-MEL-5 melanoma was 12%; with UACC-62 melanoma, 32.8%; in the assay with SK-MEL-28 melanoma it was 56.8%; with SK-MEL-2 melanoma it was 2.13% (active); in the assay on UO-31 renal, 45.9%; in the assay on ACHN renal it was 49.4%. Besides, the growth was 32.6% in the assay on CAKI-1 renal, 33.8% in the assay with A498 renal, 24.8% in the assay with CCRF-CEM leukemia and 22.8% in the assay on MOLT-4 leukemia.

With `O=C1C=C(SCCO)C(=O)c2ccccc21`, the growth is -68.5% (active) in the assay on HCT-15 colon; 95.7% with HT29 colon; -83.9% (active) in the assay on SNB-75 CNS; 15% in the assay on SNB-19 CNS; -37.2% (active) with U251 CNS; 62.3% in the assay with PC-3 prostate. Also, the growth with SK-MEL-5 melanoma was -98% (active); with UACC-62 melanoma it was 22.3%; with SK-MEL-28 melanoma it was 42.9%; in the assay with SK-MEL-2 melanoma, 28.4%; with SN12C renal it was -87.1% (active); in the assay on UO-31 renal, -37.4% (active). Moreover, the growth was 95.9% with TK-10 renal; -74% (active) in the assay with ACHN renal; 47.5% in the assay with CAKI-1 renal; 113% with A498 renal; -14.4% (active) in the assay with CCRF-CEM leukemia; 2.43% (active) in the assay on MOLT-4 leukemia.

With `CS(=O)(=O)Nc1cc(-c2ccc3ncnc(Nc4ccc(F)c(Cl)c4)c3c2)ccc1Cl`, the growth in the assay on HCT-15 colon was 41.3%; in the assay with HT29 colon, 34.8%; in the assay on SNB-75 CNS, 30.5%; with SNB-19 CNS it was 57.6%; with U251 CNS, 42.4%; with PC-3 prostate it was 36.8%. Further, the growth was 28.8% with SK-MEL-5 melanoma; 53.8% with UACC-62 melanoma; 62.5% in the assay on SK-MEL-2 melanoma; 20.9% in the assay on EKVX NSCLC; 52.7% with SN12C renal; 36.5% in the assay on UO-31 renal. Also, the growth in the assay on TK-10 renal was 17.3%; in the assay on ACHN renal, 27.2%; in the assay on CAKI-1 renal it was 18.1%; with A498 renal it was 6.7% (active); in the assay with CCRF-CEM leukemia, 30.2%; in the assay with MOLT-4 leukemia it was 40.2%.

For the molecule `O=C1/C(=C/c2ccccn2)SC(=S)N1N1CCOCC1`, the growth in the assay with HCT-15 colon was 102%; in the assay with HT29 colon, 103%; in the assay on SNB-75 CNS, 90.4%; with SNB-19 CNS it was 101%; in the assay on U251 CNS, 98.1%; in the assay with PC-3 prostate, 94.6%. Further, the growth in the assay on SK-MEL-5 melanoma is 99.2%; in the assay with UACC-62 melanoma, 92.8%; in the assay on SK-MEL-2 melanoma, 89.8%; in the assay with SN12C renal it was 93.6%; in the assay with UO-31 renal, 71.9%; in the assay on TK-10 renal, 98.5%. For the same molecule, the growth is 99.5% in the assay with ACHN renal; 92.6% with CAKI-1 renal; 102% with A498 renal; 84.2% in the assay on CCRF-CEM leukemia; 101% in the assay on MOLT-4 leukemia.

In the case of `COc1cc(O)c2c(=O)c3c(CC=C(C)C)cc(OC)c(O)c3oc2c1`, the growth in the assay with HCT-15 colon was 29.6%; with HT29 colon, 71.4%; with SNB-75 CNS it was 5.63% (active); with SNB-19 CNS, 27.2%; in the assay on U251 CNS, 9.71% (active); in the assay on PC-3 prostate, 73.9%. The growth with SK-MEL-5 melanoma is 52.9%; with UACC-62 melanoma, 17%; in the assay on SK-MEL-28 melanoma it was 63%; with SK-MEL-2 melanoma, 29.1%; in the assay with EKVX NSCLC, 53.7%; in the assay on SN12C renal, 40.2%. Besides, the growth in the assay with UO-31 renal is 43.7%; with TK-10 renal, 66.6%; in the assay on ACHN renal, 50.3%; with CAKI-1 renal it was 44%; in the assay with A498 renal, 31.1%; in the assay on CCRF-CEM leukemia, 16.5%. The growth in the assay with MOLT-4 leukemia is 25.6%.

Turning to `Cc1nc(N/N=C/c2cn(-c3ccccc3)nc2-c2cc3ccccc3oc2=O)sc1N=Nc1ccccc1`, the growth with HCT-15 colon is 56.1%; with HT29 colon, 85.2%; in the assay with SNB-75 CNS it was 50.4%; with SNB-19 CNS it was 91.9%; in the assay with U251 CNS, 93.1%; with PC-3 prostate it was 85.8%. The growth with SK-MEL-5 melanoma is 93.3%; in the assay on UACC-62 melanoma it was 71%; in the assay with SK-MEL-28 melanoma, 87.6%; in the assay with SK-MEL-2 melanoma, 93.7%; with EKVX NSCLC, 102%; in the assay with SN12C renal, 97.6%. For the same molecule, the growth was 70.7% with UO-31 renal; 106% in the assay with TK-10 renal; 98% with ACHN renal; 69.7% with CAKI-1 renal; 77% in the assay on A498 renal; 94.3% with CCRF-CEM leukemia. Moreover, in the assay with MOLT-4 leukemia, the growth was 85.1%.

For the molecule `CCCc1cc(=O)oc2c(C(=O)CC(C)C)c(O)c(CC=C(C)C)c(O)c12`, the growth in the assay with HCT-15 colon was 16.9%; in the assay on HT29 colon it was 57.3%; with SNB-75 CNS it was 52.6%; with SNB-19 CNS it was 21.5%; in the assay with U251 CNS, 22.5%; in the assay on PC-3 prostate, 6.87% (active). The growth was -45.8% (active) in the assay with SK-MEL-5 melanoma; -1.35% (active) in the assay on UACC-62 melanoma; 26.3% in the assay on SK-MEL-28 melanoma; 14.1% with SK-MEL-2 melanoma; 13.7% in the assay on EKVX NSCLC; 11.6% in the assay with SN12C renal. Moreover, the growth in the assay on UO-31 renal was 20%; in the assay on TK-10 renal, 27.4%; with ACHN renal, 27.5%; in the assay with CAKI-1 renal, 11.1%; in the assay on A498 renal it was -16.3% (active); with CCRF-CEM leukemia it was 12.9%. For the same molecule, the growth in the assay with MOLT-4 leukemia is 19.1%.

Take `C=C1C(=O)O[C@H]2[C@H]1CC/C(COC(=O)NCc1ccc(Cn3c(=O)sn(-c4ccc(I)cc4)c3=O)cc1)=C\CC[C@@]1(C)O[C@@H]21`: the growth was 57% with HCT-15 colon; 34.1% in the assay with HT29 colon; 81.6% in the assay with SNB-75 CNS; 107% with SNB-19 CNS; 83.6% with U251 CNS; 77.5% with PC-3 prostate. In addition, the growth was 98.3% in the assay on SK-MEL-5 melanoma; 81.2% in the assay on UACC-62 melanoma; 93.9% in the assay on SK-MEL-28 melanoma; 89.7% in the assay on SK-MEL-2 melanoma; 98.4% with EKVX NSCLC; 79.1% in the assay on SN12C renal. For the same molecule, the growth was 54.4% with UO-31 renal; 79.9% in the assay with TK-10 renal; 69.7% in the assay with ACHN renal; 71.5% in the assay with CAKI-1 renal; 87.7% in the assay with A498 renal; -14.3% (active) with CCRF-CEM leukemia. In addition, the growth with MOLT-4 leukemia is 5.6% (active).
